# Bioassay records: PubChem, National Center for Advancing Translational Sciences (NCATS)
# Shown is part of a subset that was picked to be rich in hits.
# Pf Dd2 growth: Plasmodium falciparum Dd2 growth inhibition; AID 1347417; 120,000 compounds, 4.3% hits; P. falciparum Dd2 growth, SYBR Green, 72 h; Potency, µM (top dose mostly 28.9 µM), without a hit: at the highest dose activity, negative = inhibition, hits mostly inhibitors; active = well fitted inhibition curve with a large enough effect;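 also: plate controls were DMSO vehicle for no effect and reference drug for full effect; nearly all actives have a fitted effect of over 65% in size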
#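 Readout: SYBR Green fluorescence, 485 nm excitation, 535 nm emission, after ~16 h lysis at 37C. Before that, Dd2-infected red cells (2.5% hematocrit) grew 72 h with compound, 29 uM top final concentration.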
# An asterisk follows results filed as active; i = inactive; [ ] = dose if it differs, or a comment. Potency is read from the fitted curve at half-maximal effect.
SMILES,Pf Dd2 growth
COc1ccccc1NC(=O)CC(c1cc(OC)c(OC)c(OC)c1)N1Cc2ccccc2C1=O (stereo not drawn),i
c1cc2c(cc1N1CCC(N[C@H]3C[C@@H]4OCC[C@H]34)CC1)CCC2,-13%
CCCCc1ccc(Nc2cc(C)nc(-n3nc(C)cc3C)n2)cc1,2.8µM*
COc1ccc(Cl)cc1NC(=O)Cn1nc2c(cc1=O)CCCCC2,7%
O=c1[nH]cccc1-c1nccc(C2(c3ccccc3Cl)CCNCC2)n1,-21%
CCOC(=O)C1(Cc2ccccc2F)CCCN(C(=O)c2c(C)nc3sccn23)C1 (stereo not drawn),-27%
O=C(Nc1ccccc1)N1Cc2[nH]cnc2C[C@H]1c1nc(-c2ccccc2)no1,i
O=C(C1CCOCC1)N1CCC(Oc2cccc(F)c2)C1 (stereo not drawn),i
CCN(CC)Cc1cnc2c(C(=O)Nc3ccc(OC)cc3)cnn2c1,-28%
CS(=O)(=O)N1CCC(C2CCN(Cc3ccc(Br)o3)C2)CC1 (stereo not drawn),4.5µM*
CN(C)c1ccc(-c2ccnc(N[C@H]3CO[C@H]4[C@@H]3OC[C@H]4OC(=O)Nc3cccc(C(F)(F)F)c3)n2)cc1,-26%
CC(=O)N1C[C@H](NS(=O)(=O)c2ccc(C)c(Cl)c2)[C@@H](C2CC2)C1,-2%
CCOc1ccccc1C(=O)N1CCC(N2C(=O)CCC2C(=O)NC(C)C)CC1 (stereo not drawn),-9%
CN(c1cc(=O)c2ccnc(-c3ccc([S+](C)(=O)[O-])cc3)c2o1)C1CCOCC1,i
COc1ccc2[nH]c(C(=O)N3CCCN(S(=O)(=O)c4ccccc4)CCC(=O)NCC3)cc2c1,13µM*
CCc1nc2cc(N3CCC(C(=O)NC(C)c4cccnc4)CC3)cnc2nc1CC (stereo not drawn),-11%
O=C1NCCCCCCN(C(=O)CC(F)(F)F)[C@H]2C[C@H](c3nc(-c4cccnc4)no3)C[C@@H]12,i
CCOC(=O)N1CCc2c(sc(NCc3ccc(N(C)C)cc3)c2C(=O)Nc2ccc(OC)cc2)C1,11µM*
CNC(=O)c1cc(Nc2nnc(-c3ccc(O)cc3)c3ccccc23)ccc1OC,i
CCC1Oc2ccc(NC(=O)c3ccc([N+](=O)[O-])cc3)cc2CN(Cc2ccc(F)cc2)C1=O (stereo not drawn),-10%
N[C@@H](Cc1cnc[nH]1)C(=O)N1CCC(c2cc(-c3ccccc3Cl)n[nH]2)CC1,-16%
Cc1ccc(C(C)NC(=O)c2cc(COc3ccccc3)[nH]n2)c(C)c1 (stereo not drawn),i
COc1ccc(Cl)cc1-c1ccc2c(c1)C(=O)N1C[C@H](O)C[C@H]1C(=O)N2,-5%[44.1 µM]
Cc1ccccc1C(=O)Nc1nnc(S(=O)(=O)N(C)Cc2ccccc2)s1,35%
O=C1NCCCCCCN(C(=O)c2cnccn2)[C@H]2C[C@H](c3nc(-c4cccnc4)no3)C[C@@H]12,-23%
SMILES,Pf Dd2 growth
O=C(O)CCC(=O)N1Cc2ccccc2CC2(CCCN(CC3CCCCC3)C2)C1 (stereo not drawn),22%
CCOc1ccccc1NC(=O)N1CCCn2nc(C)cc21,i[5.79 µM]
Cc1ccc(C(=O)N2CCC[C@H]2c2nc(-c3ccccc3)no2)c(C)c1,i
CCc1nnc2ccc(NC3CC3)nn12,2%
CCN(CC)Cc1ccc2c(c1)CN(C(=O)c1cncc(Br)c1)CCO2,8.9µM*
CSCC(=O)N1CCC(C2CCN(S(C)(=O)=O)CC2)C1 (stereo not drawn),7%
CCCc1ccc(-c2ccc(C(=O)Oc3ccc(OCC)cc3)cc2)nc1,4%
Cc1noc(-c2cccc(OC3CN(C(=O)NC4CCCCC4)C3)c2)n1,57%[5.79 µM]
CCN1CCN(c2cc(C)c3cc(NC(=O)c4ccc(OC)c(OC)c4)ccc3n2)CC1,2.8µM*
Cc1ccc(C(=O)N2CCN(C(=O)c3nnn4c3COC(c3ccc(Cl)cc3)C4)CC2)s1 (stereo not drawn),2.8µM*
COc1ccc(C2Cn3nnc(-c4noc(-c5ccc(C)cc5)n4)c3CO2)cc1 (stereo not drawn),-12%
O=C(C1CCCO1)N1CCN(Cc2ccc(=O)n(CC3CC3)c2)CC1 (stereo not drawn),14%
CC1=C(C(=O)OC(C)C)C(c2ccccc2C)N2C(CC(=O)NC3CC3)=CSC2=N1 (stereo not drawn),7.9µM*
c1ccc(-c2ccc3ncc(Nc4ccc(N5CCOCC5)cc4)n3n2)cc1,-17%[44.1 µM]
COc1ccc(C(=O)NC(c2ccccc2Cl)c2cc(Cl)c3cccnc3c2O)cc1 (stereo not drawn),3.5µM*
N#Cc1ccc(C(=O)Nc2ccc([C@@H](O)[C@H]3COCC(=O)N3CCCc3ccccc3)cc2)cc1,i
CCC(C)NC(=O)C1CC(c2ccccc2)CN(C(=O)c2ccc(OC)cc2)C1 (stereo not drawn),i
CCc1noc(-c2ccn3c(CNC(=O)CCCc4ccccc4)nnc3c2)n1,-12%
COc1ccc(CN2CCNC(=O)C2CC(=O)NCc2ccco2)c(F)c1 (stereo not drawn),6%
O=C(O)c1ccccc1C(=O)N1C[C@@H]2C[C@H]1C(=O)N(Cc1ccccc1)c1ccccc1O2,32%
CN1CCC(CNc2nccc(C3(c4ccccc4Cl)CCNCC3)n2)C1 (stereo not drawn),-7%
COc1cccc(CNC(=O)c2ccc3c(c2)c(C)c(C)n3Cc2ccccc2)c1,1%
Cc1ccc(C)c(OCC(=O)c2ccc3c(c2)N(C(C)C(=O)NCC2CCCO2)C(=O)CO3)c1 (stereo not drawn),i
Cc1ccc(Cl)cc1N1CCN(C(=O)c2ccc3c(c2)N(Cc2ccc(F)cc2)CCS3)CC1,7.9µM*
CN(Cc1ccc(-c2ccccc2)cc1)Cc1cccc(OC(F)(F)F)c1,10%
O=C(O)c1cccc(C(=O)N2C[C@@H]3C[C@H](C2)c2ccc(NC(=O)c4cccs4)c(=O)n2C3)c1,16%
